# In the supplement of paper PMC8726507:
# Tested on: Plasmodium falciparum NF54-HGL (transmission to Anopheles stephensi)
# Assay: percentage of barcode signal found in uninfected mosquitoes (transmission-blocking activity); higher = stronger blocking of transmission to mosquito, active = 80 or more
# Conditions: 10 µM; gametocyte preincubation time 24 h; readout time post-feed 8 days
# Method: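 The mixture was fed to Anopheles stephensi in 96-well plates as blood meals tagged with DNA-barcoded Asaia bacteria. Eight days later, mosquitoes were classed infected or uninfected by luminescence (mean + 5 SD of unfed controls). Barcodes were quantified by Luminex MagPlex-TAG in the pooled uninfected and infected Asaia cultures, background-corrected, and the score is % of barcode signal in uninfected mosquitoes = 100*Iu/(Iu+Ii).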
row,Compound,percentage of barcode signal found in uninfected mosquitoes
1,COC(=O)c1c(NC(=O)c2c(F)c(F)c(F)c(F)c2F)sc2c1CCCCC2,13.7% (inactive)
2,Cc1ccc2oc(-c3cc(NC(=O)Cc4ccccc4)ccc3Cl)nc2c1,24% (inactive)
3,COc1ccc(OC)c(NCc2ccc3nc(N)nc(N)c3c2Cl)c1,94.7% (active)
4,CC[C@H](CO)NCCN[C@H](CC)CO,24.2% (inactive)
5,CCc1c(C)nc(-n2nc(C)cc2NC(=O)c2ccccc2SC)[nH]c1=O,53.6% (inactive)
6,CCOc1ccc2cc(-c3nn(CC4CCN(C)CC4)c4ncnc(N)c34)ccc2c1,-7.02% (inactive)
7,O=C(NC1=NCCS1)c1sc2cc(F)ccc2c1Cl,5.7% (inactive)
8,FC(F)(F)c1cnc(Sc2nnc(-c3ccncc3)o2)c(Cl)c1,68.8% (inactive)
9,CN(C(=O)c1cc2c(-c3cncnc3)cccc2[nH]1)c1ccccc1,66.4% (inactive)
10,O=C(c1ccco1)N(CCCn1ccnc1)c1nc2c(Cl)cccc2s1,17.2% (inactive)
11,N#Cc1nc(-c2ccccc2F)oc1NCCc1ccccc1,1.26% (inactive)
12,Cc1ccc2[nH]c3c(NCCN(C)C)ncnc3c2c1,40.6% (inactive)
13,CCOC(=O)c1cc(-c2csc(Nc3c(C)cc(C)cc3C)n2)on1,11.5% (inactive)
14,COc1cccc(-n2nnnc2S(=O)(=O)Cc2ccccc2)c1,90.4% (active)
15,CNC1C(OC2C(OC3C(O)C(O)C(NC(=N)N)C(O)C3NC(=N)N)OC(C)C2(O)C=O)OC(CO)C(O)C1O (stereo not given),47% (inactive)
16,CCN(CC)CCCCCCNc1cc(OC)cc2c(C)ccnc12,55.8% (inactive)
17,CCc1cc(=O)n(C)c(SC(C)C(=O)Nc2ccc(F)cc2)n1 (stereo not given),48.5% (inactive)

# Same assay, conditions: 20 µM; gametocyte preincubation time 24 h; readout time post-feed 8 days
row,Compound,percentage of barcode signal found in uninfected mosquitoes
1,N#CCN(CCCCN1CCN(c2ccc(F)cc2)CC1)C(=O)OCc1ccccc1,36.5% (inactive)
2,CCCCN(CCCC)c1c(C#N)cc(S(=O)(=O)Nc2ccccc2)cc1C#N,10.5% (inactive)
3,CC(C)(C(=O)Nc1ccc(F)cc1)n1cc(-c2ccccc2F)cn1,0.429% (inactive)
4,CC1CCCN(C(=O)C(C)Nc2cc(Cl)ccc2N2CCOCC2)C1 (stereo not given),15.9% (inactive)
5,COc1cccc(CC(=O)N2CCC(n3c(C)nc4ccc(F)cc43)CC2)c1,31.2% (inactive)
6,CCc1ccc(C(NCc2nc(N)nc(N(C)C)n2)C(C)C)cc1 (stereo not given),54.2% (inactive)
7,NS(=O)(=O)c1cccc(-c2ccc3ncc(N4CCOCC4)nc3c2)c1,64.7% (inactive)
8,COc1ccc(-c2cncc3ccc(C(=O)NCCCn4ccnc4)nc23)cc1,62.9% (inactive)
9,Cc1cc(OCC(=O)Nc2ccc(C(C)C)cc2)n(C)c(=O)c1C#N,35% (inactive)
10,O=C([C@@H](c1ccc(Cl)cc1)c1cccnc1)N1CCN(c2ccc(C(F)(F)F)cc2)CC1,-0.981% (inactive)
11,CCCCc1ccc(C(=O)Nc2nccc3ccccc23)nc1,48.5% (inactive)
12,Nc1ncc(Br)cc1-c1nc2cc(Cl)cnc2[nH]1,21.4% (inactive)
13,CCc1ccc(S(=O)(=O)Nc2cc(CN3CCN(CCC(C)C)CC3)ccc2C)cc1,22.9% (inactive)
14,CC(C)(C)n1nc(Cc2cccc3ccccc23)c2c(N)ncnc21,0.0299% (inactive)
15,CC(C)(C)c1ccc(N[C@@H]2CCCC[C@H]2NC(=O)c2ccco2)cc1,31.3% (inactive)
16,CCCCS(=O)(=O)Nc1ccc2cnn(C)c2c1,4.19% (inactive)
17,O=C(NCCc1ccn(-c2ccccc2)n1)C1CCCCC1,3.62% (inactive)
18,CN1CCCN(C(c2ccccc2)c2ccc(Cl)cc2)CC1 (stereo not given),25.1% (inactive)
19,CCc1nc2ccc(Cl)cn2c1C(=O)NCc1ccc(N2CCC(c3ccc(OC(F)(F)F)cc3)CC2)cc1,32% (inactive)
20,COc1cccc(-c2cc3c(Nc4cccnc4)nccc3[nH]2)c1,29% (inactive)
21,CCOc1ccc(-c2nc(CNCCc3ccc(F)cc3)cs2)cc1,41.8% (inactive)
22,COc1cc(Br)cc2cc(C(=O)Nc3cccc(C(F)(F)F)c3)c(=O)oc12,19.3% (inactive)
23,COc1ccc(S(=O)(=O)Nc2ccc(CN3CCN(C(=O)c4cccc(C#N)c4)CC3)cc2)cc1,8.68% (inactive)
